Measurements as given in PubChem BioAssay (NCI).
Compounds without any hit were thinned out: in the full panel of roughly 83,000, 20% have a hit.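 Cell lines were cultured in 96-well plates, exposed to a single compound concentration, and assessed for percent growth 48 hours later.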 Unmarked numbers belong to inactive results. Calls of active or inactive are those of the source. The calls were made as follows: active = growth percent below 10; inactive = the rest.

Key:
Assay in all cases: NCI-60 one-dose screen, 48 h (100 = growth as untreated, 0 = no growth, -100 = all killed)
Details in all cases: 10 µM unless noted
HCT-15 colon = system: HCT-15 colon
HT29 colon = system: HT29 colon
SNB-75 CNS = system: SNB-75 CNS
SNB-19 CNS = system: SNB-19 CNS
U251 CNS = system: U251 CNS
PC-3 prostate = system: PC-3 prostate
LOX IMVI melanoma = system: LOX IMVI melanoma
SK-MEL-28 melanoma = system: SK-MEL-28 melanoma
EKVX NSCLC = system: EKVX NSCLC
SN12C renal = system: SN12C renal
UO-31 renal = system: UO-31 renal
TK-10 renal = system: TK-10 renal
ACHN renal = system: ACHN renal
CAKI-1 renal = system: CAKI-1 renal
A498 renal = system: A498 renal
CCRF-CEM leukemia = system: CCRF-CEM leukemia
MOLT-4 leukemia = system: MOLT-4 leukemia
SK-MEL-2 melanoma = system: SK-MEL-2 melanoma

| Structure (SMILES) | growth (HCT-15 colon) | growth (HT29 colon) | growth (SNB-75 CNS) | growth (SNB-19 CNS) | growth (U251 CNS) | growth (PC-3 prostate) | growth (LOX IMVI melanoma) | growth (SK-MEL-28 melanoma) | growth (EKVX NSCLC) | growth (SN12C renal) | growth (UO-31 renal) | growth (TK-10 renal) | growth (ACHN renal) | growth (CAKI-1 renal) | growth (A498 renal) | growth (CCRF-CEM leukemia) | growth (MOLT-4 leukemia) | growth (SK-MEL-2 melanoma) |
| --- | --- | --- | --- | --- | --- | --- | --- | --- | --- | --- | --- | --- | --- | --- | --- | --- | --- | --- |
| O=C1c2cc3c(cc2-c2c1c1ccc(F)cc1c(=O)n2C[C@H](O)[C@H](O)[C@H](O)CO)OCO3 | 0.724% (active) | -4.15% (active) | -36.9% (active) | 2.14% (active) | -22.4% (active) | 6.99% (active) | -33.5% (active) | -30.6% (active) | 5.59% (active) | -18% (active) | -55.2% (active) | -25.7% (active) | -53.8% (active) | -20.6% (active) | -85.7% (active) | 2.16% (active) | -12.3% (active) |  |
| COc1cccc2c1C(=O)c1c(O)c3c(c(O)c1C2=O)C[C@](O)(C(=O)CO)C[C@H]3O[C@@H]1C[C@@H](NC(=O)CCCCCN(C)C2(c3ccc(F)cc3)CC3CCC2C3)[C@H](O)[C@@H](C)O1 (some centres undefined) | 0.779% (active) | -55.5% (active) | 41.3% | 10.4% | -100% (active) | -82.7% (active) | -90.5% (active) |  | 33.9% |  | 62.8% | 68.7% | -77.4% (active) | 52.6% | 54.6% | -22.2% (active) | -27.7% (active) | 73.5% |
| CC(=O)OC[C@H]1O[C@H](OC(C)=O)[C@H](NC(=O)/C=C/CCl)[C@@H](OC(C)=O)[C@@H]1OC(C)=O | 99.1% | 54.3% | 71.3% | 86.8% | 45.1% | 70.4% | 68.8% |  | 94.9% |  | 103% | 75% | 77.1% | 101% | 104% | 24.6% | 81.9% | 66.6% |
| O=C1/C(=C/c2ccccc2O)N=C2SCCCN12 | 97% | 103% | 70.6% | 90.8% | 98.6% | 88.2% | 96.5% |  | 81.8% |  | 84% | 109% | 98.4% | 85.1% | 85.7% | 131% | 115% | 95.6% |
| Cc1nc(Nc2ccc(F)c(Cl)c2)sc1C(=O)O | 11.3% | 3.5% (active) | -13.4% (active) | 26.2% | 8.16% (active) | 7.92% (active) | 2.1% (active) |  | 8.63% (active) |  | -8.39% (active) | 21% | 11.2% | 8.86% (active) | -26.2% (active) | 9.7% (active) | 6.93% (active) | 10.7% |
| O=C1c2c(O)cc(O)cc2-c2c(-c3ccc(O)cc3)oc3cc(O)cc1c23 | 57.5% | 88.8% | 26.4% | 44.8% | 25.5% | 50.5% | 17.9% |  | 62.2% |  | 12.7% | 63.4% | 9.27% (active) | 33% | 62.5% | 6.03% (active) | 1.37% (active) | 72.3% |
| OCCN1CCN(c2nc(Nc3ccc(-c4nc5ccccc5[nH]4)cc3)c3cn[nH]c3n2)CC1 | -78.9% (active) | -91.4% (active) | -96.6% (active) | -76.7% (active) | -99.7% (active) | -76.1% (active) | -89.2% (active) |  | -80.4% (active) |  | -89.4% (active) | -97.2% (active) | -85.3% (active) | -97.3% (active) | -78.8% (active) | -73.9% (active) | -79.6% (active) | -83.6% (active) |
| CC[C@H]1OC(=O)[C@H](C)[C@@H](O[C@H]2C[C@@](C)(OC)[C@@H](O)[C@H](C)O2)[C@H](C)[C@@H](O[C@@H]2O[C@H](C)C[C@H](N(C)C)[C@H]2O)[C@](C)(O)C[C@H](C)CN(C)[C@H](C)[C@@H](O)[C@]1(C)O | 97.1% | 102% | 80.8% | 93.4% | 94.8% | 91% | 87% | 114% | 86.5% | 93.9% | 78.9% | 103% | 96.5% | 96.6% |  |  | 103% | 117% |
| CCOc1ccc(-n2nc(C(=O)Nc3ccccc3)nc2-c2cc(OC)c(OC)c(OC)c2)cc1 | 35.4% | 13% | 35.1% | 55.8% | 36.1% | 44.9% | 55.8% |  | 53.2% |  | 37.7% | 72.4% | 62.8% | 51.6% | 10.3% | 50.8% | 42.9% | 37.7% |
| COc1cccc(-c2nc(SCC(=O)Nc3ccc(C(=O)/C=C/c4ccc(OC)c(OC)c4)cc3)[nH]c(=O)c2C#N)c1 | 83.6% | 102% | 71.8% | 76.3% | 85.3% | 100% | 81.4% |  | 87.7% |  | 79.3% | 109% | 86.6% | 88.4% | 97.2% | 90% | 74.8% | 96.6% |
| COc1cc2c(cc1-c1c(C)noc1C)ncc1nc(C3CCCC3)n([C@H](C)COC(F)F)c12 | 16.8% | 18.3% | 37.4% | 49.5% | 39.7% | 31.8% | 13.2% | 53.8% | 44.2% | 57.3% | -30% (active) | 30.6% | 32.9% | 18.7% | -27.3% (active) | 48.7% | 42.3% | 67.8% |
| NCCNc1nc(Nc2ccc(-c3nc4ccccc4[nH]3)cc2)c2cn[nH]c2n1 | 101% | 62.7% | 71.7% | 66.5% | -55.4% (active) | 74% | -17.8% (active) |  | 88.9% |  | 76.7% | 105% | 91.9% | 91.5% | 115% | -3.49% (active) | 8.24% (active) | 75% |
| COc1ccc(-c2nc(SCC(=O)Nc3ccc(C(=O)/C=C/c4ccc(Cl)cc4)cc3)[nH]c(=O)c2C#N)cc1 | 97.9% | 103% | 85.2% | 39.4% | -15.3% (active) | 93.6% | -79.4% (active) |  | 95.7% |  | 89.1% | 102% | 98.9% | 82.8% | 101% | 94.2% | 84.4% | 100% |
| C=C1C(=O)O[C@H]2[C@H]1CC/C(COC(=O)NCCc1ccc(OC)c(OC)c1)=C\CC[C@@]1(C)O[C@@H]21 | 61.7% | 32.8% | 61.2% | 90.1% | 76.8% | 78.8% | 75% |  | 71.5% |  | 43% | 36% | 8.5% (active) | 45.2% | 81.3% | -8.78% (active) | 43.6% | 83% |
| CCOc1ccc(-n2nc(C(=O)Nc3cc(OC)c(OC)c(OC)c3)nc2-c2cc(OC)c(OC)c(OC)c2)cc1 | 82.1% | 84.6% | 65.6% | 82.1% | 85.1% | 70.2% | 89% |  | 96.1% |  | 52.6% | 104% | 85.7% | 77.4% | 67.3% | 66.5% | 67.5% | 85.6% |
| Nc1n[nH]c2cc(F)c([C@@H]3Nc4ccc5[nH]ncc5c4[C@H]4C5CCC(C5)[C@@H]34)cc12 (some centres undefined) | 6.23% (active) | 3.7% (active) | -13.5% (active) | 35.4% | 2.97% (active) | 8.48% (active) | 12.3% | 65.8% | 47.2% | 33.5% | 38.6% | 52.5% | 21.1% | 9.87% (active) |  |  | 16.1% | 26.2% |
